# Records with an inconclusive call do not appear. Entries that show only a call come without a potency. Values without a mark were called inactive. Activity calls are given as the source filed them. The call rests on the fitted dose curve; in most records, active means well fitted curve in the direction sought with a large enough effect; inconclusive means small, poorly fitted or top-dose-only effect, or another doubt; inactive means no such curve, though single readings can be large; an effect the other way counts as inactive or inconclusive.
# Key:
# [1] = biological target: Metallo-beta-lactamase type 2 (Klebsiella pneumoniae) (UniProt C7C422); test: qHTS to identify inhibitors of the New Delhi Metallo-beta-lactamase (NDM): assay validation screen against the NCATS LOPAC Collection (AID 1794843);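 further: nitrocefin turnover by NDM-1 measured as 485 nm absorbance at plateau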
# In short: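 Nitrocefin hydrolysis (50 uM substrate stock) by NDM-1, 2 nM final, was followed by 485 nm absorbance after compound preincubation; buffer was 50 mM HEPES pH 7.0, 1 uM ZnSO4, 0.01% Tween20.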
# [2] = biological target: Glutathione peroxidase 1 (Homo sapiens) (UniProt P07203); test: Primary qHTS Assay for Inhibitors of Recombinant Selenoprotein Glutathione Peroxidase 1 (GPX1) (AID 1845191); further: nearly all actives have a fitted effect of over 65% in size
# In short: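 10 nM GPX1 + cpd, 30 min RT; start w/ 1 mM GSH, 0.5 mM cumene hydroperoxide, 0.5 mM NADPH, 100 nM GR, 0.01% BSA; buffer 50 mM Tris-HCl pH 7.5, 2 mM EDTA, 150 mM NaCl; Fl 340/450, 0 & 15 min.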
# [3] = biological target: Phospholipid hydroperoxide glutathione peroxidase GPX4 (Homo sapiens) (UniProt P36969); test: Primary qHTS Assay for Inhibitors of Recombinant Selenoprotein Glutathione Peroxidase 4 (GPX4) (AID 1845192); conditions: outcome: dose series up to 50 µM unless noted; further: nearly all actives have a fitted effect of over 65% in size
# In short: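 NADPH consumption, followed by fluorescence at 340/450 nm between 0 and 15 min, reports GPX4 activity via coupled glutathione reductase (100 nM). Enzyme 200 nM was pre-exposed to compound 30 min; 0.5 mM cumene hydroperoxide and 1 mM GSH served as substrates.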
# [4] = qHTS profiling for inhibitors of Plasmodium falciparum proliferation (AID 504749); further: nearly all actives have a fitted effect of over 60% in size; further: potency means the concentration at half of the fitted maximal effect; conditions: P. falciparum in erythrocytes, SYBR Green DNA, 72 h
# In short: (§1)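 Three-day growth assay of blood-stage parasites in erythrocytes (0.3% parasitemia, 2.5% hematocrit) at 37 C, 5% CO2, quantified by SYBR Green DNA staining after overnight detergent lysis.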
# 3D7 = test: as above; conditions: P. falciparum in erythrocytes, SYBR Green DNA, 72 h; series mostly up to 28.7 µM
# In short: as §1
# 7G8 = test: as above; conditions: P. falciparum in erythrocytes, SYBR Green DNA, 72 h; series mostly up to 28.7 µM
# In short: as §1
# AA1029 = test: as above; conditions: P. falciparum in erythrocytes, SYBR Green DNA, 72 h; series mostly up to 28.7 µM
# In short: as §1
# AS120 = test: as above; conditions: P. falciparum in erythrocytes, SYBR Green DNA, 72 h; series mostly up to 28.7 µM
# In short: as §1
# ATS189 = test: as above; conditions: P. falciparum in erythrocytes, SYBR Green DNA, 72 h; series mostly up to 28.7 µM
# In short: as §1
# ATS95 = test: as above; conditions: P. falciparum in erythrocytes, SYBR Green DNA, 72 h; series mostly up to 28.7 µM
# In short: as §1
# C2A = test: as above; conditions: P. falciparum in erythrocytes, SYBR Green DNA, 72 h; series mostly up to 28.7 µM
# In short: as §1
# CP185 = test: as above; conditions: P. falciparum in erythrocytes, SYBR Green DNA, 72 h; series mostly up to 28.7 µM
# In short: as §1
# CP191 = test: as above; conditions: P. falciparum in erythrocytes, SYBR Green DNA, 72 h; series mostly up to 28.7 µM
# In short: as §1
# [5] = at 28.7 µM (top of the series), parasite line A
# [6] = at 28.7 µM (top of the series), parasite line B
# [7] = at 12.8 µM (top of the series), parasite line A
# [8] = at 12.8 µM (top of the series), parasite line B
# Phospholipid hydroperoxide glutathione peroxidase GPX4 (Homo sapiens), sequence (P36969 whole entry, looked up): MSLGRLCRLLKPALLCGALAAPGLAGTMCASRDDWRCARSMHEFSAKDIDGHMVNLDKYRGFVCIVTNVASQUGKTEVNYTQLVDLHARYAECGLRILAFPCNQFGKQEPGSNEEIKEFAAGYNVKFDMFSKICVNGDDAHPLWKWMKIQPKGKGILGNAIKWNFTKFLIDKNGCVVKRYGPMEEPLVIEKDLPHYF
# Metallo-beta-lactamase type 2 (Klebsiella pneumoniae), sequence (C7C422 whole entry, looked up): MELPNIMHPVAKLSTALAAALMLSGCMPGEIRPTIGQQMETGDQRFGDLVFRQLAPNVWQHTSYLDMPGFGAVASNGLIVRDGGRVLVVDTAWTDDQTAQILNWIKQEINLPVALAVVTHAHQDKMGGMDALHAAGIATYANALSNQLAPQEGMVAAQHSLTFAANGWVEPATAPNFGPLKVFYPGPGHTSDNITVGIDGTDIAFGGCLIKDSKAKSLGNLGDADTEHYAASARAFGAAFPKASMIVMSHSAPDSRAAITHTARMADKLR
# Glutathione peroxidase 1 (Homo sapiens), sequence (P07203 whole entry, looked up): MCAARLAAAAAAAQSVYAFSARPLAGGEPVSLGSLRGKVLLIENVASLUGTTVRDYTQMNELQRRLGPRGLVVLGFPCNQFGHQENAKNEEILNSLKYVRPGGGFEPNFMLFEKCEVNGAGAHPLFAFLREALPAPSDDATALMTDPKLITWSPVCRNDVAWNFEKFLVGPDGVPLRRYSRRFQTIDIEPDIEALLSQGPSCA
SMILES,Potency [1],Potency [2],outcome [3],"activity, negative = inhibition [4, 5]","activity, negative = inhibition [4, 6]",Potency (3D7),Potency (7G8),Potency (AA1029),Potency (AS120),Potency (ATS189),Potency (ATS95),Potency (C2A),Potency (CP185),Potency (CP191),Potency ([4]; parasite line A),Potency ([4]; parasite line B),"activity, negative = inhibition [4, 7]","activity, negative = inhibition [4, 8]"
CC(N=C(NC#N)Nc1ccncc1)C(C)(C)C (stereo not drawn),inactive,inactive,inactive,-3.66%,-7.16%,inactive,inactive,inactive,inactive,inactive,inactive,inactive,inactive,inactive,–,–,–,–
C[C@]12CC[C@@H]3c4ccc(O)cc4C[C@@H](CCCCCCCCCS(=O)CCCC(F)(F)C(F)(F)F)[C@H]3[C@@H]1CC[C@@H]2O (stereo partly drawn),inactive,inactive,inactive,–,–,–,–,–,–,–,–,–,–,–,–,–,–,–
CSc1ccc(C(=O)c2[nH]c(=O)[nH]c2C)cc1,inactive,inactive,inactive,9.87%,9.86%,inactive,inactive,inactive,inactive,inactive,inactive,inactive,inactive,inactive,–,–,–,–
CCCOc1ccccc1-c1nc2n[nH]nc2c(=O)[nH]1,inactive,inactive,inactive,-3.13%,3.38%,inactive,inactive,inactive,inactive,inactive,inactive,inactive,inactive,inactive,–,–,–,–
CN(C)C(=O)Oc1ccc[n+](C)c1,inactive,inactive,inactive,4.28%,5.75%,inactive,inactive,inactive,inactive,inactive,inactive,inactive,inactive,inactive,–,–,–,–
NC(N)=NC(=O)Cc1c(Cl)cccc1Cl,inactive,inactive,inactive,–,–,inactive,12.6 µM (active),–,–,–,–,–,–,8.91 µM (active),5.62 µM (active),5.01 µM (active),–,–
CN=C(NC#N)NCCSCc1nc[nH]c1C,inactive,inactive,inactive,-4.42%,-7.15%,inactive,inactive,inactive,inactive,inactive,inactive,inactive,inactive,inactive,–,–,–,–
Cc1ccc(=O)n(-c2ccccc2)c1,inactive,inactive,inactive,12.4%,18.6%,inactive,inactive,inactive,inactive,inactive,inactive,inactive,inactive,inactive,–,–,–,–
CNCCC(Oc1ccccc1OC)c1ccccc1 (stereo not drawn),inactive,inactive,inactive,3.02%,-7.17%,inactive,4.47 µM (active),10 µM (active),–,–,–,inactive,–,inactive,–,–,–,–
COc1cc2c(cc1OC)-c1cc(=Nc3c(C)cc(C)cc3C)n(C)c(=O)n1CC2,inactive,inactive,inactive,–,–,2.51 µM (active),0.891 µM (active),2.82 µM (active),3.55 µM (active),7.94 µM (active),3.55 µM (active),2.82 µM (active),5.62 µM (active),3.98 µM (active),2.82 µM (active),2.51 µM (active),–,–
CC(=O)[C@]1(O)Cc2c(O)c3c(c(O)c2[C@@H](O[C@H]2C[C@H](N)[C@H](O)[C@H](C)O2)C1)C(=O)c1ccccc1C3=O,inactive,inactive,inactive,–,–,2.82 µM (active),1.41 µM (active),3.55 µM (active),3.16 µM (active),5.62 µM (active),5.01 µM (active),6.31 µM (active),11.2 µM (active),3.16 µM (active),3.55 µM (active),11.2 µM (active),–,–
O=C(CCNNC(=O)c1ccncc1)NCc1ccccc1,inactive,inactive,inactive,13.9%,17%,inactive,inactive,inactive,inactive,inactive,inactive,inactive,inactive,inactive,–,–,–,–
CC[N+](C)(C)c1cccc(O)c1,inactive,inactive,inactive,–,–,inactive,inactive,inactive,inactive,inactive,inactive,inactive,inactive,inactive,–,–,14.2%,8.4%
c1cnc(N2CCN(Cc3ccc4c(c3)OCO4)CC2)nc1,inactive,inactive,inactive,13.8%,17.3%,inactive,inactive,inactive,inactive,inactive,inactive,inactive,inactive,inactive,–,–,–,–
NC(=O)c1ncn([C@@H]2O[C@H](CO)[C@@H](O)[C@H]2O)c1O,inactive,inactive,inactive,9.25%,1.87%,inactive,inactive,inactive,inactive,inactive,inactive,inactive,inactive,inactive,–,–,–,–
OCCN1CCN(CC/C=C2/c3ccccc3Sc3ccc(C(F)(F)F)cc32)CC1,inactive,inactive,inactive,–,–,12.6 µM (active),3.16 µM (active),8.91 µM (active),11.2 µM (active),7.94 µM (active),–,–,–,5.01 µM (active),8.91 µM (active),11.2 µM (active),–,–
CCO/C([O-])=N/c1c[n+](N2CCOCC2)no1,inactive,inactive,inactive,–,–,inactive,inactive,inactive,inactive,inactive,inactive,inactive,inactive,inactive,–,–,2.13%,0.211%

SMILES,Potency [1],Potency [2],outcome [3],"activity, negative = inhibition [4, 5]","activity, negative = inhibition [4, 6]",Potency (3D7),Potency (7G8),Potency (AA1029),Potency (AS120),Potency (ATS189),Potency (ATS95),Potency (C2A),Potency (CP185),Potency (CP191),Potency ([4]; parasite line A),Potency ([4]; parasite line B),"activity, negative = inhibition [4, 7]","activity, negative = inhibition [4, 8]"
CNC1(C)C2CCC(C2)C1(C)C (stereo not drawn),inactive,inactive,inactive,6.34%,5.34%,inactive,inactive,inactive,inactive,inactive,inactive,inactive,inactive,inactive,–,–,–,–
CN(C(=O)CCCOc1ccc2[nH]c(=O)ccc2c1)C1CCCCC1,inactive,inactive,inactive,-9.28%,16%,inactive,11.2 µM (active),inactive,inactive,inactive,inactive,–,inactive,inactive,–,–,–,–
CN(C)CC/C=C1\c2ccccc2COc2ccccc21,inactive,inactive,inactive,0.213%,6.5%,inactive,12.6 µM (active),8.91 µM (active),–,–,–,–,–,inactive,–,–,–,–
C[C@]12CCC(=O)C=C1CC[C@@H]1[C@@H]2C(=O)C[C@@]2(C)[C@H]1CC[C@]2(O)C(=O)CO,inactive,inactive,inactive,–,–,–,–,–,–,–,–,–,–,–,–,–,–,–
COC(=O)C1=C(C)NC(C)=C(C(=O)OC(C)(C)CN(C)CCC(c2ccccc2)c2ccccc2)C1c1cccc([N+](=O)[O-])c1 (stereo not drawn),inactive,inactive,inactive,–,–,2.51 µM (active),2 µM (active),2.51 µM (active),2 µM (active),2 µM (active),3.55 µM (active),4.47 µM (active),5.01 µM (active),3.16 µM (active),2 µM (active),2 µM (active),–,–
CCN1CCC[C@H]1CNC(=O)c1c(O)c(Cl)cc(Cl)c1OC,inactive,inactive,inactive,0.765%,14.7%,inactive,inactive,inactive,inactive,inactive,inactive,inactive,inactive,inactive,–,–,–,–
CCn1cc(C(=O)O)c(=O)c2cc3c(cc21)OCO3,inactive,inactive,inactive,-8.68%,-3.36%,inactive,–,inactive,inactive,inactive,inactive,inactive,inactive,inactive,–,–,–,–
O=C(CCCN1CCC(O)(c2cccc(C(F)(F)F)c2)CC1)c1ccc(F)cc1,inactive,inactive,inactive,–,–,–,3.98 µM (active),7.08 µM (active),7.94 µM (active),8.91 µM (active),10 µM (active),11.2 µM (active),–,7.94 µM (active),8.91 µM (active),8.91 µM (active),–,–
CC(C)(C)c1ccc(C(=O)CCCN2CCC(OC(c3ccccc3)c3ccccc3)CC2)cc1,inactive,inactive,inactive,–,–,7.94 µM (active),3.55 µM (active),10 µM (active),6.31 µM (active),10 µM (active),8.91 µM (active),–,–,–,10 µM (active),–,–,–
CN(C)C/C=C(/c1ccc(Br)cc1)c1cccnc1,inactive,inactive,inactive,-2.53%,–,inactive,8.91 µM (active),–,–,inactive,–,inactive,inactive,–,–,–,–,–
CCNC(=O)N1CCN(CCCC(c2ccc(F)cc2)c2ccc(F)cc2)CC1,inactive,inactive,–,–,–,7.08 µM (active),2 µM (active),2.24 µM (active),2.24 µM (active),1.12 µM (active),2.24 µM (active),1.41 µM (active),0.447 µM (active),1.12 µM (active),1.12 µM (active),1.26 µM (active),–,–
CC1=NS(=O)(=O)c2cc(Cl)ccc2N1,inactive,inactive,–,-21.1%,–,inactive,inactive,inactive,–,inactive,inactive,inactive,–,–,–,–,–,–
O=C(O)CN(CCOCCOCCN(CC(=O)O)CC(=O)O)CC(=O)O,inactive,inactive,–,8.03%,13.7%,inactive,inactive,inactive,inactive,inactive,inactive,inactive,inactive,inactive,–,–,–,–
NCCCNCCSP(=O)(O)O,inactive,inactive,–,8.13%,13.6%,inactive,inactive,inactive,inactive,inactive,inactive,inactive,inactive,inactive,–,–,–,–
COc1ccc([C@@H]2Sc3ccccc3N(CCN(C)C)C(=O)[C@@H]2OC(C)=O)cc1,inactive,inactive,inactive,3.17%,7.3%,inactive,–,inactive,inactive,inactive,inactive,inactive,inactive,inactive,–,–,–,–
CCN(CC)CC(=O)Nc1c(C)cccc1C,inactive,inactive,–,7.16%,15.8%,inactive,–,inactive,inactive,inactive,inactive,inactive,inactive,inactive,–,–,–,–

# Source: PubChem BioAssay (NCATS)
